# Experimental data taken from the supplement of paper PMC11634586.
# Tested on: NCI-H1688
# Assay: inhibition of cell viability relative to untreated control (fraction); higher = stronger growth inhibition, active = 0.5 or more
# Conditions: 30 µM; 24 h
# Procedure, shortened: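 Compounds from a natural compound library (TargetMol) were tested at 30 µM on NCI-H1688 small cell lung cancer cells for 24 h at 37°C under 5% CO2. Cell Counting Kit-8 absorbance at 450 nm, read in triplicate, gave the viability. The values express inhibition of cell viability as a fraction relative to untreated cells.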
row,SMILES,inhibition of cell viability
1,CCOC(=O)C1=C[C@]2(CC)CCCN3CCc4c(n1c1ccccc41)[C@@H]32 [Vinpocetine],-0.174 (inactive)
2,C[C@H]1[C@H](C)CC[C@]2(C(=O)O)CC[C@]3(C)C(=CC[C@@H]4[C@@]5(C)CC[C@H](O)C(C)(C)[C@@H]5CC[C@]43C)[C@H]12 [Ursolic acid],1.01 (active)
3,Oc1cc2c(cc1O)[C@@H]1c3ccc(O)c(O)c3OC[C@]1(O)C2 [Hematoxylin],0.0369 (inactive)
4,O=c1c(O)c(-c2ccc(O)c(O)c2)oc2cc(O)cc(O)c12 [Quercetin],0.68 (active)
5,CC(/C=C/C=C(\C)C(=O)O[C@@H]1O[C@H](CO[C@@H]2O[C@H](CO)[C@@H](O)[C@H](O)[C@H]2O)[C@@H](O)[C@H](O)[C@H]1O)=C\C=C\C=C(C)\C=C\C=C(/C)C(=O)O[C@@H]1O[C@H](CO[C@@H]2O[C@H](CO)[C@@H](O)[C@H](O)[C@H]2O)[C@@H](O)[C@H](O)[C@H]1O [Crocin],0.267 (inactive)
6,COc1ccc2c(C)cc(=O)oc2c1 [7-Methoxy-4-methylcoumarin],-0.298 (inactive)
7,CC1OC(OC2C(OC3CCC4(C)C(CCC5(C)C4CC=C4C6CC(C)(C)CCC6(C(=O)OC6OC(COC7OC(CO)C(O)C(O)C7O)C(O)C(O)C6O)CCC45C)C3(C)CO)OCC(O)C2O)C(O)C(O)C1O (centres undefined) [Dipsacoside B],0.235 (inactive)
8,"O=c1cc(-c2ccccc2)oc2c(O)c(O)ccc12 [7,8-Dihydroxyflavone]",0.694 (active)
9,Nc1ccccc1C(=O)CC(N)C(=O)O (centres undefined) [Kynurenine],-0.292 (inactive)
10,O=c1c(O)c(-c2ccc(O)c(O)c2)oc2cc(O)ccc12 [Fisetin],0.0255 (inactive)
11,OC[C@H]1O[C@H](OC[C@H]2O[C@H](OC[C@H]3O[C@H](O[C@]4(CO)O[C@H](CO)[C@@H](O)[C@@H]4O)[C@H](O)[C@@H](O)[C@@H]3O)[C@H](O)[C@@H](O)[C@H]2O)[C@H](O)[C@@H](O)[C@H]1O [D-Stachyose tetrahydrate],-0.0317 (inactive)
12,Cc1c(S(=O)(=O)O)oc2c1C(=O)C(=O)c1c-2ccc2c1CCCC2(C)C [Tanshinone IIA-sulfonic sodium],-0.0961 (inactive)
13,CC1(C)[C@@H](O)CC[C@]2(C)[C@H]3C(=O)C=C4[C@@H]5C[C@@](C)(C(=O)O)CC[C@]5(C)CC[C@@]4(C)[C@]3(C)CC[C@@H]12 [Enoxolone],-0.0418 (inactive)
14,C[C@H]1O[C@H](O[C@H]2[C@H](O)[C@@H](O)[C@@H](O[C@H]3[C@H](O)[C@@H](O)C(O)O[C@@H]3CO)O[C@@H]2CO)[C@H](O)[C@@H](O)[C@@H]1N[C@H]1C=C(CO)[C@@H](O)[C@H](O)[C@H]1O (some centres undefined) [Acarbose],-0.208 (inactive)
